The source made the active and inactive calls.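 How the source made its calls: active means response relative to DMSO over 150%; inconclusive means yeast strain with under 70 recorded events; inactive means the rest.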
Experiment: AGP1-GFP expression modulators, hit retest, confirmation, cell-based, flow cytometry, S. cerevisiae, cherry pick set 3 (AID 504334);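 further: median GFP fluorescence per well by flow cytometry over the all cells gate; ratio of sample to mean DMSO control signal so DMSO = 100% not 0%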
Conditions: S. cerevisiae AGP1-GFP strain, 3 h, at 10 µM, hits give high values

| SMILES | percent response vs DMSO |
| --- | --- |
| O=C(Nc1ccc(-c2nc3ccccc3o2)cc1)c1cccnc1 | 100% (inactive) |
| NC(=O)c1ccnc2c(O)cccc12 | 100% (inactive) |
| O=C(N/N=C/c1ccccc1F)c1cccc2ccccc12 | 101% (inactive) |
| C/C(=C\C(=O)c1ccc(C)cc1)Nc1cccc(O)c1 | 101% (inactive) |
| COc1ccc(NC(=O)O/N=C2/CCCc3ccc(OC)cc32)cc1 | 95.8% (inactive) |
| C[n+]1cccc2c(Br)ccc([O-])c21 | 100% (inactive) |
| COc1cccc2c(Cl)c(CCCl)c(C)nc12 | 99.8% (inactive) |
| COc1cccc(NC(=O)CC(C)=O)c1 | 98.8% (inactive) |
| Nc1[nH]c(=O)nc(Nc2ccccc2)c1N=O | 101% (inactive) |
| O=C(Nc1nc(-c2ccccn2)cs1)c1ccccc1-n1cnnn1 | 100% (inactive) |
| COc1ccc(OC)c(N/C(C)=C/C(=O)c2ccccc2)c1 | 99.8% (inactive) |
| C/C(=C\C(=O)c1ccccc1)Nc1ccc(O)cc1 | 98.4% (inactive) |
| COc1cc(OC)cc(C(=O)Nc2ccc(-c3nc4ccccc4o3)cc2)c1 | 99.1% (inactive) |
| Nc1cc(C(=O)O)c(N)c2c1C(=O)c1ccccc1C2=O | 102% (inactive) |
| CSc1ccccc1OCc1cc(C(=O)N2CCN(C)C(c3ccccc3)C2)no1 (centres undefined) | 101% (inactive) |
| COc1cccc(OCc2cc(C(=O)N3CCN(C)C(c4ccccc4)C3)no2)c1 (centres undefined) | 101% (inactive) |
| COc1ccccc1Nc1nc(NCCO)nc(N)c1[N+](=O)[O-] | 99.1% (inactive) |
| Cc1ccc2c(Cl)cc(Cl)c(OCC(=O)O)c2n1 | 109% (inactive) |
| C=CCNc1ncnc2ccc(Br)cc12 | 101% (inactive) |
| FC(F)Oc1cccc2cccnc12 | 96.4% (inactive) |

| SMILES | percent response vs DMSO |
| --- | --- |
| CCCC(=O)Nn1cnc2c(c1=O)C1(CCCCC1)Cc1ccccc1-2 | 102% (inactive) |
| C/C(=C\C(=O)c1ccc(Cl)cc1)Nc1ccc(Br)cc1 | 99.8% (inactive) |
| Oc1ccc(F)c2cccnc12 | 102% (inactive) |
| CCC(=O)Nn1cnc2c(c1=O)C1(CCCCC1)Cc1ccccc1-2 | 102% (inactive) |
| CC(=O)C(Cl)C(=O)Nc1ccccc1 (centres undefined) | 105% (inactive) |
| C/C(=C\C(=O)c1ccccc1)Nc1cccc(O)c1 | 97.1% (inactive) |
| O=C(O)c1ccc(C=NNC(=O)c2cccc3ccccc23)cc1 | 107% (inactive) |
| O=C(O)CCCCCNc1ncnc2ccc(Br)cc12 | 101% (inactive) |
| COCCCNc1nc(N)c([N+](=O)[O-])c(Nc2ccccc2OC)n1 | 103% (inactive) |
| Cc1ccc(C)c(Nc2ncnc(N)c2[N+](=O)[O-])c1 | 102% (inactive) |
| CNc1nc(N)c([N+](=O)[O-])c(Nc2cccc(Cl)c2)n1 | 104% (inactive) |
| CNc1cccc2c1C(=O)c1ccccc1C2=O | 100% (inactive) |
| Nc1ccc(O)c2c1C(=O)c1ccccc1C2=O | 103% (inactive) |
| Nc1c(C(=O)O)ccc2c1C(=O)c1ccccc1C2=O | 114% (inactive) |
| Cc1nc2c(O)cccc2cc1CO | 99.1% (inactive) |
| CCN(CC)C(=O)Oc1cc(=O)n(C)c2ccccc12 | 100% (inactive) |
| Cc1ccc(C(=O)Nc2nc(-c3ccccn3)cs2)o1 | 102% (inactive) |
| O=C(O)c1ccc2cccc(O)c2n1 | 103% (inactive) |
| N#Cc1c(N)nc(N)nc1Nc1ccc(Br)cc1 | 98.4% (inactive) |

Reference: PubChem BioAssay AID504334 (NMMLSC, 2011)
